The values below come from PubChem BioAssay (EPA / NIEHS).

The AC50 is the concentration giving half of the maximal activity seen.

Results filed as inconclusive are left out. Activity calls are given as the source filed them. Rule for the calls: active = hit-call score of the fitted dose curve at least 0.9, where 1 is the maximum; inconclusive = response in the unintended direction; inactive = score below 0.9.

Estrogen receptor (Homo sapiens), sequence (P03372 whole entry, looked up, the tested form may be a part): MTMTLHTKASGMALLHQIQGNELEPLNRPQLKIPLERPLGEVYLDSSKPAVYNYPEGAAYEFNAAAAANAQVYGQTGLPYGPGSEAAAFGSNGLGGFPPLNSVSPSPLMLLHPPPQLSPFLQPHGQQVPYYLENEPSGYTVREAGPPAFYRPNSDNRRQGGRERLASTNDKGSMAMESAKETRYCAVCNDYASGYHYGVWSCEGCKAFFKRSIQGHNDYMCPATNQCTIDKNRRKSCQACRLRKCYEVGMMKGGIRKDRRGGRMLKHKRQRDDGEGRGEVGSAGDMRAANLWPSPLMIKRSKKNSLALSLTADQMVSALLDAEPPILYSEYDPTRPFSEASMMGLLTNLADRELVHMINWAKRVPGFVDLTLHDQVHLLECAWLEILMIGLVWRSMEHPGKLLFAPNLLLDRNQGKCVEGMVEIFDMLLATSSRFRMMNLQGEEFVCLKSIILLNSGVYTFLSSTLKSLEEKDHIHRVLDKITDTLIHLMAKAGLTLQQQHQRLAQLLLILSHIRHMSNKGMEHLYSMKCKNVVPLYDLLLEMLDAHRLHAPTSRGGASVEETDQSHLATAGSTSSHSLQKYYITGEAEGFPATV

The experiment has as its target Estrogen receptor (Homo sapiens) (UniProt P03372). Description: ATG_ERa_TRANS: Attagene TRANS-FACTORIAL HepG2 Assay for human Estrogen Receptor alpha (ERa) (AID 2282970). The settings on record: HepG2 Attagene TRANS ERa GAL4 reporter, mRNA. Here is the method:
ATG_TRANS is a cell-based, multiplexed-readout assay that uses HepG2, a human liver cell line, with measurements taken at 24 hours after chemical dosing in a 24-well plate.ATG_ERa_TRANS is one of 30 assay component(s) measured or calculated from the ATG_TRANS assay. It is designed to make measurements of mRNA induction, a form of inducible reporter, as detected with fluorescence intensity signals by Reverse transcription polymerase chain reaction (RT-PCR) and Capillary electrophoresis technology.Data from the assay component ATG_ERa_TRANS was analyzed into 1 assay endpoint. This assay endpoint, ATG_ERa_TRANS, was analyzed in the positive analysis fitting direction relative to DMSO as the negative control and baseline of activity. Using a type of inducible reporter, measures of mRNA for gain-of-signal activity can be used to understand the reporter gene at the transcription factor-level as they relate to the gene ESR1. Furthermore, this assay endpoint can be referred to as a primary readout, because this assay has produced multiple assay endpoints where this one serves a reporter gene function. To generalize the intended target to other relatable targets, this assay endpoint is annotated to the nuclear receptor intended target family, where the subfamily is steroidal.
Human liver HepG2 cells are transiently transfected with multiple reporter transcription units (MRTUs) in 6-well plates using FuGene 6 reagent (Roche; 3 ml FuGene/1 mg DNA). The MRTU constructs are regulated by a cis-regulating element (promoter). […] A major difference between the CIS and TRANS system is that in CIS activities of endogenous TFs are measured, whereas the TRANS assay evaluates changes in activities of exogenous, chimeric NR-Gal4 proteins. […] At the end of 24 hour incubation, total RNA was isolated using TriZol reagent (Invitrogen). The isolated RNA is then reverse-transcribed using oligo(dT) primer and Mo-MLV reverse transcriptase (Invitrogen) with DNAse I (Ambion) treatment for 30 min. The one-tenth of the produced cDNA was amplified by PCR using Taq DNA polymerase (Invitrogen) and two reporter sequence-specific primers. The PCR products were fluorescently labeled by primer extension with 6-arboxyfluorescein (6-FAM) 5'-labeled reporter sequence-specific primer (2 min at 95 C, 20 s at 68 C and 10 min at 72 C) and these products were digested with 5U of HpaI (New England Biolabs) for 2h at 37 C. […] The raw capillary electrophoresis data was processed using Attagraph software (Attagene).
In the case of `COC(=O)C=C(C)CCC=C(C)C`, the result was inactive.

On to `CC(C)CCCCCCc1ccc(OCCOCCO)cc1`, for which the result was inactive.

For `O=CN1CCOCC1`, the outcome was inactive.

For the compound `Cc1[nH]c(=O)c(C#N)cc1-c1ccncc1`, the compound was called inactive.

With `CC(C)(C)CC(C)(C)c1ccc(OCCOCC[N+](C)(C)Cc2ccccc2)cc1`, the compound was called inactive.

Take `CCCCC1(COC(=O)CCC(=O)O)C(=O)N(c2ccccc2)N(c2ccccc2)C1=O`: the compound was called inactive.

Turning to `CN(c1nccc(=O)[nH]1)C1CCN(c2nc3ccccc3n2Cc2ccc(F)cc2)CC1`, the compound was called inactive.

With `Brc1ccc(Br)c(Br)c1`, the outcome was inactive.

With `O=[N+]([O-])c1cccc(Cl)c1`, the result was inactive.

With `Nc1c(Cl)cc(Cl)cc1[N+](=O)[O-]`, the compound was called inactive.

As for `O=C(Nc1ccc2c(O)c(N=Nc3ccc(N=Nc4ccc(S(=O)(=O)O)cc4)cc3)c(S(=O)(=O)O)cc2c1)c1ccccc1`, the outcome was inactive.

On to `Nc1c(S(=O)(=O)O)cc(Br)c2c1C(=O)c1ccccc1C2=O`, for which the call was inactive.

With `CCCCCCCCCCCC(=O)OCC(O)CO` (configuration not stated), the result was inactive.

Turning to `CC(C)(CO)[C@@H](O)C(=O)NCCC(=O)O`, the compound was classed as inactive.

Consider `CCN(CCN)c1cccc(C)c1`, for which the outcome was inactive.

Consider `CCCC(=O)C(CC)Sc1ccoc1C` (configuration not stated), for which the AC50 is 16 µM (active).

As for `CC(C)NCC(O)COc1ccc(CC(N)=O)cc1` (configuration not stated), the result was inactive.
